Compound activity as filed in PubChem BioAssay.
An excerpt weighted towards active compounds, which were near 0.84% of everything screened.
SRC3 TRFRET art = counter-screen for PPARgamma SRC-3 recruitment agonists: TR-FRET artefact | AID 1048 | PPARgamma/SRC-3 format; stronger effect = higher value | 0.39% of 99,000 active | TR-FRET ratio at 8 µM
TR-FRET SRC-2 ct = counter-screen for PPARgamma SRC-2 recruitment agonists: TR-FRET artefact; 0.4% of 200,000 active; stronger effect = higher value; TR-FRET ratio at 8 µM; AID 1049
PPARg SRC-1 ag = PPARgamma-driven SRC-1 recruitment agonism. P37231. PPARgamma-SRC-1 coactivator recruitment biochemical assay. activation, % at 8 µM. 0.41% of 200,000 active; in the data active = activation above about 19%;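 note: 0% = DMSO and 100% = reference agonist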
PPARg SRC-2 ag = agonists of SRC-2 recruitment by human PPARgamma | P37231 | PPARgamma LBD-SRC-2 recruitment, biochemical | activation, % at 8 µM | 0.34% of 200,000 active; in the data active = activation above about 22%;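 note: 0% = vehicle and 100% = reference agonist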
PPARg SRC3 recr = PPARgamma-driven SRC-3 recruitment agonism; P37231; biochemical PPARgamma/SRC-3 coactivator recruitment assay; activation, % at 8 µM; 0.26% of 200,000 active; AID 731; in the data active = activation above about 23%;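 note: 0% = DMSO and 100% = reference agonist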
SRC1 TRFRET art = flags TR-FRET format artefacts in PPARgamma SRC-1 recruitment agonist screen; TR-FRET detection artefact counter-screen, emission ratio; stronger effect = higher value; TR-FRET ratio at 8 µM; 0.34% of 99,000 active; in the data active = TR-FRET ratio above about 2300
PPARg SRC2 ag = confirmation of agonists of SRC-2 recruitment by human PPARgamma. 52% of 790 active. AID 1297. biochemical SRC-2 recruitment by PPARgamma. activation, % at 8 µM. shares compounds with PPARg SRC3 recr; in the data active = activation above about 22%;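 note: 0% = vehicle alone and 100% = reference agonist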
PPARg SRC1 ag = human PPARgamma SRC-1 recruitment agonism, confirmation; 43% of 790 active; AID 1300; shares compounds with PPARg SRC3 recr; PPARgamma–SRC-1 coactivator recruitment biochemical assay; activation, % at 8 µM; in the data active = activation above about 20%;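 note: 0% = vehicle wells and 100% = reference agonist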
PPARg SRC3 conf = confirmation of agonists of SRC-3 recruitment by human PPARgamma; shares compounds with PPARg SRC3 recr; 29% of 790 active; activation, % at 8 µM; AID 1301; biochemical PPARgamma-SRC-3 coactivator recruitment, agonist mode; in the data active = activation above about 24%;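 note: 0% = vehicle wells and 100% = reference agonist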
An asterisk follows results filed as active; / = no result given. Cut-off read from the data, not from the text of the source, unless noted: active = TR-FRET ratio above about 2000; inactive = the rest.

SMILES | SRC3 TRFRET art | TR-FRET SRC-2 ct | PPARg SRC-1 ag | PPARg SRC-2 ag | PPARg SRC3 recr | SRC1 TRFRET art | PPARg SRC2 ag | PPARg SRC1 ag | PPARg SRC3 conf
CCOC(=O)c1sc2nc(C)[nH]c(=S)c2c1C | 2353* | 2175* | 25* | 35* | 20 | 2663* | 30* | 23* | 21
O=C1c2ccccc2-c2cccc(NS(=O)(=O)c3ccc(C(F)(F)F)cc3)c21 | / | 1656 | 12 | 11 | 31* | / | 24* | 22* | 14
CC(C)c1nnc(N2C(=O)C(O)=C(C(=O)c3cccs3)C2c2ccccc2)s1 (stereo unspecified) | 2283* | 2400* | 38* | 31* | 21 | 2598* | 13 | 9 | 8
Cc1ccc(C(=O)N2CCCC(C(=O)c3ccc(Oc4ccccc4)cc3)C2)cn1 (stereo unspecified) | 1669 | 1675 | 6 | 5 | 4 | 1698 | / | / | /
C(=N\Nc1nc2ccccc2[nH]1)/c1ccncc1 | 1586 | 1937 | 16 | 11 | 9 | 1761 | / | / | /
COc1ccc(C(=O)Nc2nc3ccc4nc(C)sc4c3s2)cc1 | / | 1790 | 67* | 14 | 56* | / | 45* | 29* | 27*
O=C(NCC1CCCO1)C1CCN(C2CCN(C3CCCCCC3)CC2)CC1 (stereo unspecified) | 1490 | 1442 | -2 | -6 | 5 | 1558 | / | / | /
O=C(Cn1cc(C(F)(F)F)ccc1=O)Nc1cccc(S(=O)(=O)N2CCOCC2)c1 | 1570 | 1786 | 4 | -8 | 1 | 1885 | / | / | /
O=S(=O)(/N=C(/c1ccccc1)N1CCCCC1)c1ccccc1 | 1604 | 1573 | 1 | 2 | 1 | 1847 | / | / | /
Cn1c(C(=O)OCC(=O)NCc2ccco2)cc2sccc21 | / | 1382 | -4 | 2 | -2 | / | / | / | /
Clc1ccc(Cl)c(-c2ccc(/C=N/c3ncn[nH]3)o2)c1 | / | 2699* | 49* | 54* | 58* | / | 53* | 38* | 30*
O=C(C1=C(O)C(=O)N(CCN2CCOCC2)C1c1cccnc1)c1cc2ccccc2o1 (stereo unspecified) | / | 1682 | 13 | 3 | 10 | / | / | / | /
Cc1nn(Cc2ccccc2Cl)c(C)c1C(=O)NCCN1C(=O)S/C(=C\c2ccccc2)C1=O | 1547 | 1519 | 23* | 18 | 23* | 1779 | 6 | 22* | 14
Cc1ccc(NS(=O)(=O)c2cc(C(=O)NCCSc3ccc(C)cc3)ccc2C)cc1 | / | 1621 | 20* | 21 | 10 | / | 9 | 14 | 17
Cc1ccc2nc(NC(=O)CSc3ncnc4c3oc3ccccc34)sc2c1 | / | 1748 | 30* | 10 | 14 | / | 33* | 22* | 19
COc1ccccc1/C=C/C1=NC(=C\C=C/c2ccccc2)/C(=O)O1 | 1622 | 1610 | 16 | 12 | 41* | 1863 | 6 | 5 | 12
COC(=O)c1ccc2c(=O)n(Cc3ccco3)c(SCC(=O)Nc3ccc(C)c(Cl)c3)nc2c1 | / | 1665 | 16 | 10 | -11 | / | / | / | /
Cc1cccc(NC(=O)C2CCCN2C(=O)NC2CCCCC2)c1 (stereo unspecified) | 1695 | 1608 | -4 | 0 | 6 | 1622 | / | / | /
CCCCn1c(SCC(=O)Nc2cc(C)on2)nc2ccccc2c1=O | / | 1385 | 22* | -6 | 13 | / | 6 | 5 | 4
Cn1cc(SCC(=O)Nc2ccc3c(c2)OCO3)c2ccccc21 | / | 1634 | -2 | -4 | -7 | / | / | / | /
N#Cc1cc2c(nc1SCC(=O)Nc1sc3c(c1C#N)CCC3)CCCC2 | / | 1572 | 14 | 10 | 2 | / | / | / | /
O=C(Nc1ccc(F)cc1)C1C(c2ccccc2)C1(Cl)Cl (stereo unspecified) | 1413 | 1526 | -5 | -8 | 1 | 1778 | / | / | /
O=C(Nn1c(O)c(C=C2N=c3ccccc3=N2)sc1=S)c1cccc(Cl)c1 | / | 1764 | 15 | 15 | 27* | / | 23* | 15 | 10
COc1ccc(-c2nc(CN3CCCCC3c3nccn3C)c(C)o2)c(C)c1C (stereo unspecified) | 1470 | 1712 | 6 | 12 | -1 | 1794 | / | / | /
O=C(Nc1nc(-c2ccncc2)cs1)c1ccc(S(=O)(=O)N2CCOCC2)cc1 | / | 1646 | 5 | -3 | 6 | / | / | / | /
SMILES | SRC3 TRFRET art | TR-FRET SRC-2 ct | PPARg SRC-1 ag | PPARg SRC-2 ag | PPARg SRC3 recr | SRC1 TRFRET art | PPARg SRC2 ag | PPARg SRC1 ag | PPARg SRC3 conf
Cc1ccc([N+](=O)[O-])cc1N | 1774 | 1648 | 2 | 5 | -1 | 2200 | / | / | /
O=C(CNC1CCCC1)Nc1ccc(N2CCCCCC2)cc1 | 1650 | 1860 | 20* | 8 | 6 | 1797 | 1 | 0 | 1
O=c1c2cn[nH]c2nc(SCc2cc(=O)n3cc(Br)ccc3n2)n1-c1ccc(Br)cc1 | 2853* | 2457* | 33* | 36* | 22 | 3354* | 28* | 19 | 20
CCCCNC(=O)CSc1nc2ccccc2n1S(=O)(=O)c1ccc(Cl)cc1 | 1560 | 1627 | -4 | 0 | 4 | 1668 | / | / | /
COc1ccc(C(CC(=O)Nc2ccc(Cl)cc2F)NC(=O)C(F)(F)F)cc1 (stereo unspecified) | / | 1618 | 19* | 2 | 8 | / | 4 | 4 | 4
COCCN(C(=O)CSc1nc2ccccc2c(=O)n1CCOC)c1c(N)n(Cc2ccccc2)c(=O)[nH]c1=O | 1549 | 1396 | -7 | -5 | 0 | 1668 | / | / | /
O=[N+]([O-])c1cccc(/C=N/NS(=O)(=O)c2ccccc2)c1 | 1452 | 1638 | 1 | 3 | 0 | 1742 | / | / | /
CCc1nnc(NC(=O)C(CC)c2ccccc2)s1 (stereo unspecified) | 1659 | 1600 | 0 | -2 | 3 | 1783 | / | / | /
O=C(CNS(=O)(=O)c1ccc2ccccc2c1)OCC(=O)c1ccc(Br)s1 | / | 2540* | 33* | 61* | 69* | / | 55* | 35* | 38*
CC(C)CCCC(C)NS(=O)(=O)Cc1ccccc1 (stereo unspecified) | / | 1481 | 3 | 11 | 2 | / | / | / | /
O=C(/C=C/c1cccc([N+](=O)[O-])c1)n1cnc2ccccc21 | 1241 | 1400 | -3 | -2 | 3 | 1535 | / | / | /
Cc1ccccc1Nc1nc(-c2ccccc2)c(C(=O)Nc2cccnc2)s1 | 2456* | 1978* | 24* | 26* | 18 | 2835* | 44* | 36* | 26*
Cc1cc(NC(=O)CSc2ccc(-c3nc4cc(C)c(C)cc4[nH]3)cn2)no1 | / | 1545 | 2 | -9 | -16 | / | / | / | /
Oc1ccc(Cl)cc1CNc1ccc(Br)cn1 | / | 1491 | 23* | 10 | 4 | / | 1 | 9 | 6
CCN(CC)CCN1C(=O)C(O)=C(C(=O)c2cc3ccccc3o2)C1c1cccnc1 (stereo unspecified) | / | 2274* | 33* | 40* | 52* | / | 11 | 8 | 8
NNc1nc2c(-c3ccc(Cl)cc3)nnn2c2ccccc12 | 1621 | 1573 | 11 | 2 | 6 | 1516 | / | / | /
COC(=O)c1ccc(NC(=O)CSc2nccn2CCc2ccccc2)cc1 | / | 1434 | 0 | -5 | 2 | / | / | / | /
CCn1c(=O)cc(SCC(=O)Nc2ccc(Cl)cc2)c2ccccc21 | / | 1617 | 39* | 2 | 20 | / | 34* | 23* | 24
COc1cc2c(cc1NC(=O)C(c1ccccc1)c1ccccc1)CCCC2 | / | 1593 | 8 | 3 | 6 | / | / | / | /
